# Only some compounds are listed: those with a hit (about 21% of all), similar ones and a draw of the others.
# IL-1B inflam inh – inhibitors of inflammasome signaling (IL-1 beta secretion) | 4.7% of 360,000 active | AID 743279 | THP-1 LPS/ATP IL-1B secretion, AlphaLISA, 16 h; stronger effect = lower value | activity change, % at 57.5 µM; in the data active means activity change below about -50%; inconclusive means mostly about -30% to -49%
#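 THP-1 cells pretreated 1 hr with compounds (up to 57.5 uM final), then stimulated with LPS (250 ng/mL final) plus ATP (1.25 mM final); secreted IL-1B measured by AlphaLISA after 16 hr, decreased signal indicating inhibition.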
# TDP1 cell CPT – DT40-hTDP1 cell growth loss with CPT; chicken DT40 Tdp1-/-;hTDP1 cells + 20 nM CPT, ATP luminescence, 48 h; Potency, µM (doses to about 46.2 µM), hits mostly inhibitors; 12% of 420,000 active; AID 686979; further: nearly all actives have a fitted effect of over 55% in size
#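 Chicken DT40 Tdp1-/- cells stably complemented with human TDP1 were seeded at 400 cells/well in medium containing 20 nM camptothecin, exposed to pin-transferred compounds, and grown at 37 °C for at least 48 hr. Viability was read as ATP luminescence.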
# DT40 TDP1 no CPT – qHTS for Inhibitors of human tyrosyl-DNA phosphodiesterase 1 (TDP1): qHTS in cells in absence of CPT. DT40 Tdp1-/- hTDP1 cells, no CPT, ATP luminescence, 48 h. Potency, µM (series often up to 46.2 µM), usual class: inhibitors. 15% of 420,000 active; further: nearly all actives have a fitted effect of over 55% in size
#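 Growth of hTDP1-complemented DT40 Tdp1-knockout cells is measured by ATP luminescence after at least 48 hr compound exposure at 37 °C, with DMSO substituting for the 20 nM CPT used in the parallel screen.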
# RORgamma inh – ROR gamma (mouse) transcription inhibition; P51450; Drosophila S2 Gal4-RORgamma UAS-luciferase reporter, 20 h; Potency, µM (series often up to 53.6 µM), most hits filed as inhibitors; 5.4% of 310,000 active; AID 2551; further: nearly all actives have a fitted effect of over 60% in size
# Target sequence (P51450 whole entry, looked up, the tested form may be a part): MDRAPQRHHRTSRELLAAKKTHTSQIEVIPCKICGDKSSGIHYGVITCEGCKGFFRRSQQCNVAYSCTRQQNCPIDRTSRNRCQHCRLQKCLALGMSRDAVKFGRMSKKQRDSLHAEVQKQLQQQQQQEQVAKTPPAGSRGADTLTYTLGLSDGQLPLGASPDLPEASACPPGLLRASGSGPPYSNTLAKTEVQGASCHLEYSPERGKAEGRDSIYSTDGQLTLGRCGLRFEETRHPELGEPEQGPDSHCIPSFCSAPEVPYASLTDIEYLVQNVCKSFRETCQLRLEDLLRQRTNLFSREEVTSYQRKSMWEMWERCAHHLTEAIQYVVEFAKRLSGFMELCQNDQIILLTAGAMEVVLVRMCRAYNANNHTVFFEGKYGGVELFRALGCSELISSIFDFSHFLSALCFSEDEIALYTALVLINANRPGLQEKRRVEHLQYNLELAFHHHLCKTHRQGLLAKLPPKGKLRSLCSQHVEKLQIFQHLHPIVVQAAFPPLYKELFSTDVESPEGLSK
#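 Using a luciferase readout, inhibitors were identified by reduced reporter activity in Drosophila cells coexpressing a copper-inducible Gal4–ROR gamma fusion and UAS-driven Photinus luciferase, incubated 20 hr after 700 uM copper sulfate.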
# VP16 counter – counter-screen for ROR gamma inhibitors: Gal4-VP16 reporter | AID 2546 | 3.5% of 310,000 active | Drosophila S2 Gal4-VP16 UAS-luciferase, luminescence, 20 h | Potency, µM (highest dose often 53.6 µM), most hits filed as inhibitors;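 further: Gal4-VP16 expression switched on by copper sulfate through the metallothionein promoter; nearly all actives have a fitted effect of over 50% in size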
# ELG1 repair inh – blocks ELG1-dependent DNA repair in HEK293T cells | 2.3% of 330,000 active | Potency, µM (highest dose often 46.1 µM), most hits filed as inhibitors | HEK293T ELG1-luciferase reporter, luminescence, 16 h; DNA damage induced by 5-fluorouridine; further: nearly all actives have a fitted effect of over 55% in size
#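 In this reporter screen, reduction of luminescence relative to DMSO vehicle indicated activity. Compounds and 5-fluorouridine were added together to 2,000 cells per well, incubated for 16 hr at 37 °C, then developed with ONE-Glo.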
# Hits are given with their value; i = inactive; ? = inconclusive; nt = not tested or not shown; [ ] = remark or other dose. Unless noted, the call rests on the fitted dose curve; in most records, active means well fitted curve in the direction sought with a large enough effect; inconclusive means small, poorly fitted or top-dose-only effect, or another doubt; inactive means no such curve, though single readings can be large; an effect the other way counts as inactive or inconclusive.
SMILES,IL-1B inflam inh,TDP1 cell CPT,DT40 TDP1 no CPT,RORgamma inh,VP16 counter,ELG1 repair inh
O=C(COc1ccc2ccccc2c1)NC1CC(=O)N(c2ccccc2)C1 (stereo unspecified),nt,i,i,nt,nt,nt
c1ccc(OCCNc2ccn3nc(-c4ccccc4)cc3n2)cc1,i,?,?,nt,nt,nt
CC(=O)c1cc(NC(=O)c2ccc(C)cc2)c(=O)oc1C,-106.1,23.1µM,?,?,?,?
Cc1oc(-c2ccccc2F)nc1Cn1c(SCc2ccccc2F)nc2ccncc21,nt,?,14.6µM,nt,nt,nt
Cc1ccc(Cl)cc1NC(=O)N(C)CCO,i,i,i,i,i,i
CCN(CC)c1ccc(C(=C2C=CC(=[N+](CC)Cc3cccc(S(=O)(=O)[O-])c3)C=C2)c2ccc(N(CC)Cc3cccc(S(=O)(=O)O)c3)cc2)cc1,nt,nt,nt,i,11µM,nt
O=c1cc(CN2CCN(c3ccccc3F)CC2)c2cc(O)c(-c3ccccc3)cc2o1,i,?,6.5µM,i,i,i
COc1ccccc1Nc1nc(N)nc(CN2CCc3ccccc3C2)n1,i,?,?,11µM,?,i
Cc1cccc(CCNc2ncnc3onc(-c4ccc(Cl)cc4)c23)c1,nt,?,18µM,nt,nt,nt
O=C(c1cccs1)N1CCC(Cc2ccccc2)CC1,i,i,?,i,i,i
CN(CCNC(=O)c1ccc(CS(=O)(=O)c2c(Cl)cccc2Cl)o1)CCc1ccccc1,i,?,i,i,i,?
CN(CC(=O)Nc1ccc(Cl)cc1)C(=O)c1ccc(S(=O)(=O)Nc2ccccc2)cc1,?,?,?,nt,nt,i
COc1ccc(C(=O)NCC(=O)N2CCN(c3ccc(Cl)cc3)CC2)cc1,i,i,?,i,i,i
CSc1nc(NC(C)=O)nc(C)c1Cl,i,i,i,i,i,i
Cc1ccc2ccc(C(Nc3ccccc3)c3ccc(Cl)cc3)c(O)c2n1 (stereo unspecified),i,4.11µM,3.26µM,nt,nt,nt
COc1ccc(C(CCN2CCOCC2)c2c(OC)cc(OC)c3c(C)cc(=O)oc23)cc1 (stereo unspecified),i,23.1µM,18.4µM,i,i,?
O=C(Cc1ccsc1)NNC(=O)c1cccc(Cl)c1,i,i,i,i,i,i
CC1CCC(C(=O)O)NC1c1cccc(N2CCOCC2)c1 (stereo unspecified),nt,nt,nt,i[10 µM],i[10 µM],nt
COc1cccc(C(=O)N2CCN(C(=O)C3CC3)CC2)c1,i,i,i,i,i,i
CC(=O)Oc1ccc(N(C(C)=O)S(=O)(=O)c2ccc(C)cc2C)c2ccccc12,i,23.1µM,?,?,?,?
O=C(CN1CCN(S(=O)(=O)N2CCCCC2)CC1)Nc1ccc(Br)cc1,i,?,16.4µM,nt,nt,i
Cc1ccc(S(=O)(=O)n2cccc2/C=C/[N+](=O)[O-])cc1,?,2.91µM,2.91µM,nt,nt,nt
O=C(c1cc2nc(-c3ccco3)cc(C(F)(F)F)n2n1)N1CCCc2ccccc21,i,i,?,i,i,?
O=C(O)Cc1ccc(NC(=O)c2ccc(Cl)c(Cl)c2)cc1,i,i,i,?,?,i
COc1ccc(C(C(=O)NC2CCCCC2)N(Cc2ccco2)C(=O)c2snc(C(N)=O)c2N)cc1 (stereo unspecified),-68,?,?,i,i,?
Cc1ccc(-c2nc3ccccc3o2)cc1NC(=S)NC(=O)c1cc2ccccc2o1,i,15µM,15µM,?,?,?
C[C@H](CCC(=O)O)[C@H]1CC[C@@H]2[C@H]3[C@@H](C[C@@H](O)[C@]21C)[C@]1(C)CC[C@H](O)C[C@@H]1C[C@@H]3O,nt,nt,nt,i[10 µM],i,nt
